The panel holds about 83,000 compounds, 20% with a hit somewhere; the sample as a whole holds those more often.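 Interpretation: 100, growth as untreated; towards 0, rising growth inhibition; 0, no net growth; 0 to -100, cell death. Compounds scoring below 10 were considered active.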 Unmarked numbers belong to inactive results. Active and inactive are the calls of the source.
How the values were obtained:
Experiment in all cases: NCI-60 one-dose screen, 48 h (100 = growth as untreated, 0 = no growth, -100 = all killed)
Settings in all cases: 10 µM unless noted
[1] = tested on: SR leukemia
[2] = tested on: RPMI-8226 leukemia
[3] = tested on: OVCAR-8 ovarian
[4] = tested on: OVCAR-5 ovarian
[5] = tested on: OVCAR-4 ovarian
[6] = tested on: SK-OV-3 ovarian
[7] = tested on: IGROV1 ovarian
[8] = tested on: OVCAR-3 ovarian
[9] = tested on: HS 578T breast
[10] = tested on: NCI/ADR-RES ovarian
[11] = tested on: T-47D breast
[12] = tested on: BT-549 breast
[13] = tested on: MDA-MB-435 melanoma
[14] = tested on: SW-620 colon
[15] = tested on: MCF7 breast
[16] = tested on: HCT-116 colon
[17] = tested on: KM12 colon
[18] = tested on: HCC-2998 colon

Row | Structure (SMILES) | growth [1] | growth [2] | growth [3] | growth [4] | growth [5] | growth [6] | growth [7] | growth [8] | growth [9] | growth [10] | growth [11] | growth [12] | growth [13] | growth [14] | growth [15] | growth [16] | growth [17] | growth [18]
1 | O=c1ccc2nc(-c3ccccc3)nn(-c3ccccn3)c-2c1 | 1.2% (active) | 35.8% | 80% | 117% | 83.5% | 83.9% | 89% | -14.9% (active) | 101% | 101% | -40.9% (active) | 108% | 94.6% | -46.2% (active) | -37.1% (active) | 42.7% | 104% | –
2 | COc1ccc(NC(=O)c2ccc(Cl)cc2Cl)cc1 | 98.2% | 101% | 98.6% | 101% | 78.7% | 106% | 106% | 106% | 96.8% | 97.5% | 94.5% | 101% | 88.3% | 95% | 93.8% | – | 99.1% | 105%
3 | O=C1/C(=C/c2ccc(Br)cc2)COc2ccc(O)cc21 | 12.1% | -23.7% (active) | 79.1% | 94.8% | 97.9% | 120% | 84.3% | 96.8% | 96.2% | 94.6% | 80.6% | 79.2% | 75.6% | 1.35% (active) | 9.07% (active) | 16.9% | 26.8% | –
4 | Nc1n[nH]c2cccc(C#Cc3cccc(C(=O)Nc4ccc(Cl)c(C(F)(F)F)c4)c3)c12 | 56% | 53.1% | 65.8% | 43.4% | 56.2% | 106% | 35.8% | 81.6% | 53.3% | 62.2% | 33.5% | 78.3% | 42.8% | 61.8% | 50.2% | 28.5% | 59.4% | –
5 | C#C[C@]1(O)CC[C@H]2[C@@H]3CC=C4c5sc(-c6cccc(C)c6)nc5CC[C@]4(C)[C@H]3CC[C@@]21C | 38.6% | -6.87% (active) | 89.9% | 73.8% | 81.2% | 88.9% | 68.8% | 89.2% | 40.8% | 80.9% | 78.6% | 71.5% | 82.8% | 84.8% | 34.9% | 68.2% | 54.3% | –
6 | COc1ccccc1/C=C/C1=C(C)CCC(c2ccccc2OC)C1C (stereo unspecified) | -13.2% (active) | -4.33% (active) | 19.7% | 28.9% | 42.7% | 33.4% | -48.7% (active) | -21.6% (active) | 11.1% | 18% | 61.9% | -16.3% (active) | -3.28% (active) | 18.2% | 7.88% (active) | 2.8% (active) | 6.67% (active) | –
7 | [2H]C([2H])([2H])Oc1ccc(/C=C/C(=O)/C=C(/C=C/c2ccc(OC([2H])([2H])[2H])c(OC([2H])([2H])[2H])c2OC([2H])([2H])[2H])OB(F)F)c(OC([2H])([2H])[2H])c1OC([2H])([2H])[2H] | 8.05% (active) | 18.9% | 9.4% (active) | 91.1% | 65.2% | 103% | 57.1% | 14.5% | 60% | 54.6% | 51.7% | 78.6% | 26.7% | 18.4% | 28.2% | 6.6% (active) | 81.3% | –
8 | Nc1ccc(Cl)c2c(=O)c3ccccc3[nH]c12 | 100% | 71% | 92.2% | 93.2% | 53.8% | 89.2% | 94.7% | 75.2% | 98% | 97% | 82.6% | 75.4% | 86.3% | 86% | 65% | 84.9% | 89.7% | –
9 | CCCN1C(=O)N(CCC)C2C1NC(=S)N2/N=C/C=C/c1ccccc1OC (stereo unspecified) | 22% | 19% | 12.2% | 26.7% | 55.2% | 34.9% | 30.6% | -20.9% (active) | 9.95% (active) | 9.94% (active) | 40.3% | 56% | -56.1% (active) | 22% | 17.4% | 18.3% | 21.1% | –
10 | CCCCC#Cc1c(I)n(C2OC(CO[Si](C)(C)C(C)(C)C)C3OC(C)(C)OC32)c(=O)[nH]c1=O (stereo unspecified) | -5.46% (active) | -46.9% (active) | 85.7% | 82.5% | 70.3% | 98.8% | 83.8% | 42.7% | 100% | 84.5% | 12.3% | 99.2% | 82.9% | 47.6% | 62.4% | – | 109% | -19.8% (active)
11 | O=C1CC2C=CCN2C=C1NC(=O)c1ccccc1 (stereo unspecified) | 88.7% | 112% | 114% | 97.4% | 109% | 113% | 106% | 105% | 115% | 103% | 99.8% | 103% | 105% | 109% | 101% | 93.6% | 101% | –
12 | O=c1n(C2OC(CO)C(O)C2O)ccc2nccn12 (stereo unspecified) | 88.2% | 114% | 92% | 115% | 117% | 117% | 113% | 107% | 101% | 113% | 118% | 121% | 102% | 94.4% | 94.1% | 112% | 103% | –
13 | O=C(NS(=O)(=O)c1ccccc1)n1cc(-c2ccncc2)c(-c2cc(O)cc(Cl)c2)n1 | 42.6% | 85.2% | 104% | 115% | 92.2% | 107% | 99.4% | 108% | 104% | 97.3% | 90.1% | 101% | 66.6% | 123% | 102% | 91.7% | 99.5% | –
14 | COc1cccc(C(=O)Nc2cccc(NC(=O)c3ccccn3)c2)c1 | 77% | 101% | 104% | 94.3% | 96.4% | 97.7% | 101% | 105% | 116% | 96.1% | 87.4% | 91.3% | 93.2% | 109% | 83% | – | 99.6% | 83.2%
15 | CCN1C(=O)N(CC)C2C1NN=c1s/c(=C\c3ccc([N+](=O)[O-])cc3)c(=O)n12 (stereo unspecified) | 19.9% | 24.3% | 15.3% | 35% | 47.7% | 42.8% | 22.6% | 7.68% (active) | 17.1% | 9.89% (active) | 23.9% | 32.7% | -23.4% (active) | 19.8% | 7.6% (active) | – | 19.6% | 11.4%
16 | CCN1CCN(CCOc2ccc(CNc3ccc4nc(CCC5CCCCC5)[nH]c4c3)cc2)CC1 | 31.5% | -5.5% (active) | 38.2% | 58.7% | 48.2% | 87.1% | 40.9% | 27.8% | 65% | 73.5% | -8.02% (active) | 65.6% | -17.8% (active) | 22.1% | 3.86% (active) | 17.9% | 47.1% | –
17 | FC(F)(F)c1cc(N2CCCCC2)nc(NCCCNc2ccnc3cc(Cl)ccc23)n1 | -4.99% (active) | 39.9% | 66.2% | 87.6% | 43.4% | 72.1% | 60% | 54.8% | 74.7% | 44.9% | 37.7% | 61.2% | 76% | 94.3% | 43.7% | 39.3% | 64.7% | –
18 | CCN1CCN(c2cc(C(=O)Nc3cccc(Nc4ccc5c(OC)cccc5n4)c3)cc(C(F)(F)F)c2)CC1 | -3.44% (active) | 7.08% (active) | 21.1% | 54.8% | 26.9% | 54% | 12.8% | 33% | 34% | 9.7% (active) | 11% | 69.6% | 1.29% (active) | 3.22% (active) | -45.3% (active) | – | -10.3% (active) | -53.3% (active)

Reference: PubChem BioAssay (NCI)
